{"source": "PubChem BioAssay (NCATS)", "note": "Inconclusive results are not listed. A number with no mark means an inactive call. Calls follow the shape of the dose curve; as a rule, active = well fitted activation curve with a large enough effect; inconclusive = small, poorly fitted or top-dose-only effect; inactive = no such curve, though single readings can be large or run the other way.", "data": [{"target": "D(1A) dopamine receptor (Homo sapiens) (UniProt P21728)", "sequence (P21728 whole entry, looked up)": "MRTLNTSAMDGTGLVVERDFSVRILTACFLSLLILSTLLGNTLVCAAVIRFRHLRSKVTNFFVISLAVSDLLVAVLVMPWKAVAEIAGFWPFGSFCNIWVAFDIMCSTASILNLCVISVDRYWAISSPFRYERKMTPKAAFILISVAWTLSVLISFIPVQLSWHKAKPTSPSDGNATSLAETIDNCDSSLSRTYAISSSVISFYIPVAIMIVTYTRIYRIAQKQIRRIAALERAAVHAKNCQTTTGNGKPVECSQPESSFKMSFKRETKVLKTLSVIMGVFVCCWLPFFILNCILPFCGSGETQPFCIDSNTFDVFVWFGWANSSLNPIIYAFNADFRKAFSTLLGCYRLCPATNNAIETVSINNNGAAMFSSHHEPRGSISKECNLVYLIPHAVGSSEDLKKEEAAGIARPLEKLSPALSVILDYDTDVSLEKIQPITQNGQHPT", "experiment": "HTS Assay for Allosteric Agonists of the Human D1 Dopamine Receptor: Primary Screen for Potentiators (AID 488982); also: 0% is about no effect", "conditions": "HEK293 T-REx D1 inducible cells, calcium flux, kinetic fluorescence; series mostly up to 8.37 µM; activity, positive = potentiation: at the top concentration", "description": "Dopamine receptors (DARs) are involved in the etiology and/or therapy of a number of neuropsychiatric and endocrine disorders. For instance, all receptor-based antiparkinsonian drugs work via stimulating the […] DAR subtype whereas all FDA-approved antipsychotic agents are antagonists of this receptor. […] There are three different types of allosteric modulators that we are seeking, two of which will stimulate or augment receptor signaling, allosteric agonists and potentiators, while the third, allosteric antagonists, will attenuate receptor signaling. The present primary screening assay measures compound agonism by tracking calcium flux in a […], inducible Hek293 Trex D1 cell line.\nFreshly passaged cells are plated in 1536 well black, clear bottom plates at a density of 4000 cells/well in 3 ul of complete media containing 1x tetracycline inducer. After an overnight incubation at 30 C in 5% CO2, cells are loaded with 2 ul of the no wash Calcium Assay Kit (ABD Bioquest) and incubated at room temperature for 30 to 90 minutes. A 10 cycle (1 second/cycle) baseline measurement is taken and then the FDSS online 1536 pintool delivers 23 nl of compound library (as well as dopamine controls) to the plate. The plate is measured for kinetically at 1 cycle/sec for 180 seconds and is considered to be the agonist portion of the assay (eg, compounds which activate a positive calcium response during this portion are flagged as potential agonists). Following the 180 second read, 1 ul of an EC20 of dopamine is delivered by an onboard pipette head. Measurements are taken kinetically for an additional 180 seconds.", "units": {"activity, positive = potentiation": "%"}, "values": [{"smiles": "OC[C@H]1O[C@@H](n2cnc3c(NC4CCCCC4)ncnc32)[C@H](O)[C@@H]1O", "activity, positive = potentiation": -3.88}, {"smiles": "CN1[C@@H](CC(=O)c2ccccc2)CCC[C@H]1C[C@H](O)c1ccccc1", "activity, positive = potentiation": -20.9}, {"smiles": "C=C[C@@H]1CN2CC[C@@H]1C[C@H]2[C@H](O)c1ccnc2ccc(OC)cc12", "activity, positive = potentiation": -1.79}, {"smiles": "CCCCN1CCC(n2c(=O)[nH]c3ccccc32)CC1", "activity, positive = potentiation": -26.6}, {"smiles": "Nc1nc(Nc2ccccc2)nc2c1ncn2[C@@H]1O[C@H](CO)[C@@H](O)[C@H]1O", "activity, positive = potentiation": 15.6}, {"smiles": "Nc1nc(SCc2ccc([N+](=O)[O-])cc2)c2ncn([C@@H]3O[C@H](CO)[C@@H](O)[C@H]3O)c2n1", "activity, positive = potentiation": -11.8}, {"smiles": "NS(=O)(=O)C#Cc1ccccc1", "activity, positive = potentiation": 20.9}, {"smiles": "O=C(O)c1cc([N+](=O)[O-])ccc1NCCCc1ccccc1", "activity, positive = potentiation": 1.41}, {"smiles": "CN(C)CCC(c1ccc(Cl)cc1)c1ccccn1", "note": "(stereo not given)", "activity, positive = potentiation": -15.6}, {"smiles": "Cn1c(=O)c2[nH]c(-c3ccccc3)nc2n(C)c1=O", "activity, positive = potentiation": 4.9}, {"smiles": "NC(=S)NCCC[C@H](N)C(=O)O", "activity, positive = potentiation": 24}, {"smiles": "COc1cccc(OC)c1OCCNCC1COc2ccccc2O1", "note": "(stereo not given)", "activity, positive = potentiation": -97.9}, {"smiles": "CC(=O)/C=C1\\C(=O)N(C)c2ccccc21", "activity, positive = potentiation": -62.1}, {"smiles": "CCCC1(C)C(C#N)(C#N)C1(C#N)C#N", "activity, positive = potentiation": 11.8}, {"smiles": "Clc1ccc(N2CCN(Cc3cc4ccccn4n3)CC2)cc1", "activity, positive = potentiation": -16.5}, {"smiles": "NCC1OC(O[C@H]2[C@H](O)[C@@H](OC3C(O)C(N)CC(N)C3OC3OC(CO)C(O)C(O)C3N)O[C@@H]2CO)C(N)C(O)C1O", "note": "(stereo not given in full)", "activity, positive = potentiation": 13.4}, {"smiles": "CN(C)CCCO[C@@H]1[C@H]2OC(C)(C)O[C@H]2O[C@@H]1[C@H](O)CO", "activity, positive = potentiation": 11.8}, {"smiles": "N#C/C(=C\\c1ccc(O)c(O)c1)C(=O)NCCCc1ccccc1", "activity, positive = potentiation": 28.8}, {"smiles": "O=C(O)CCCC[C@@H]1CCSS1", "activity, positive = potentiation": 21.6}, {"smiles": "OC[C@H]1O[C@@H](n2cnc3c(Nc4ccccc4)ncnc32)[C@H](O)[C@@H]1O", "activity, positive = potentiation": 16.1}, {"smiles": "C=C[C@H]1CN2CC[C@@H]1C[C@@H]2[C@@H](O)c1ccnc2ccc(OC)cc12", "activity, positive = potentiation": -34.3}, {"smiles": "Cc1ccccc1CNc1ncnc2c1ncn2C1OC(CO)C(O)C1O", "note": "(stereo not given)", "activity, positive = potentiation": 0.91}, {"smiles": "C=CC(=O)c1ccc(CCCCCC)cc1", "activity, positive = potentiation": -23}, {"smiles": "O=C1/C(=C/c2ccsc2)CC/C1=C\\c1cccs1", "activity, positive = potentiation": 11}, {"smiles": "CCNC(=O)[C@H]1O[C@@H](n2cnc3c(N)nc(NCCc4ccc(CCC(=O)O)cc4)nc32)[C@H](O)[C@@H]1O", "activity, positive = potentiation": -34.2}, {"smiles": "CN(C)C(N)=NCCC[C@H](N)C(=O)O", "activity, positive = potentiation": 10}, {"smiles": "O=C1NC(O)=NC1(c1ccccc1)c1ccccc1", "activity, positive = potentiation": 30.1}, {"smiles": "N=c1ccn2c(n1)O[C@H]1[C@H](O)[C@@H](CO)O[C@H]12", "activity, positive = potentiation": 11.1}, {"smiles": "Brc1c(Br)c(Br)c2n[nH]nc2c1Br", "activity, positive = potentiation": -9.44}, {"smiles": "NCCNC(=O)c1ncsc1-c1cccc(F)c1", "activity, positive = potentiation": -21.1}, {"smiles": "CCCCCCCCCCCCCCCCCC(=O)OC(CC(=O)O)C[N+](C)(C)C", "note": "(stereo not given)", "activity, positive = potentiation": -6.74}, {"smiles": "CNC(=O)[C@H]1O[C@@H](n2cnc3c(NCc4cccc(I)c4)ncnc32)[C@H](O)[C@@H]1O", "activity, positive = potentiation": -18.1}, {"smiles": "COc1cc(OC)c(/C=C2/C(=O)Nc3ccccc32)c(OC)c1", "activity, positive = potentiation": -18.4}, {"smiles": "COc1cccc(C(=O)NCCN2CCN(c3ccc(Cl)cc3)CC2)c1", "activity, positive = potentiation": 18.3}, {"smiles": "OCC1O[C@H]([S-])[C@H](O)[C@@H](O)[C@@H]1O.[Au+]", "note": "(stereo not given in full)", "activity, positive = potentiation": 15}, {"smiles": "Ic1ccc(N2CCN(Cc3c[nH]c4ncccc34)CC2)cc1", "activity, positive = potentiation": -93.8}, {"smiles": "CCOC(=O)C1=C(C)NC(C)=C(C(=O)OCC)C1c1c(F)c(F)c(F)c(F)c1F", "activity, positive = potentiation": -5.37}, {"smiles": "Nc1ncnc2c1c(I)cn2[C@@H]1C[C@H](N)[C@@H](O)[C@H]1O", "activity, positive = potentiation": -2}, {"smiles": "O=C(/C=C/c1ccc(O)cc1)c1ccc(O)cc1O", "activity, positive = potentiation": -3.76}, {"smiles": "CC(=O)N[C@H](C(=O)O)C(C)(C)SN=O", "activity, positive = potentiation": 20.7}]}]}
